Screening data deposited in PubChem by Center for Chemical Genomics, University of Michigan.
Dicer inh – human Dicer pre-microRNA cleavage inhibition | Q9UPY3 | cat-ELCCA pre-miR-21 Dicer processing, chemiluminescence; stronger effect = higher value | z-score at 25 µM | hit rate 6% among 47,000 | AID 1347074; in the data active means z-score above about 3, passing the limit was not always enough;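 further: higher signal means more uncleaved substrate so more Dicer inhibition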
A number is an active result; - = inactive. Shown is part of a subset that was picked to be rich in hits.

SMILES | Dicer inh
CC1=C(C(=O)OC(C)C)C(c2ccccc2Cl)C2=C(CC(c3cccs3)CC2=O)N1 (stereo not drawn) | -
c1ccc(-c2nc(NCCCN3CCOCC3)c3ccccc3n2)cc1 | -
O=C(Nc1ccccc1)Nc1ccc2ncccc2c1 | -
Cc1nc2ccc(NC(=O)C(Cl)Cl)cc2o1 | -
CCOC(=O)c1c(C)n(C)c2cc(-c3ccc(C)cc3)c(O)cc12 | -
CCn1cnc2cc(NCc3ccco3)ccc21 | -
CCCCCOC(=O)Cn1nnc2sc3c(c2c1=O)CCC(C)C3 (stereo not drawn) | 3.5
O=C(CSC(=S)NNc1ccccc1)c1ccc(Cl)cc1 | 3.1
COC(=O)c1sc2ccccc2c1Cl | -
COc1cc2nc[nH]c(=O)c2cc1OC | -
COc1ccc(Nc2nc(C)c3c(n2)CC(C)CC3=O)cc1 (stereo not drawn) | -
CCOC(=O)C(NC(C)=O)(NC1CCCCC1)C(F)(F)F (stereo not drawn) | -
Cc1cccc2nc(-c3cccs3)oc(=O)c12 | -
CCOc1ccc(S(=O)(=O)n2cnc3ccccc32)cc1 | 4.7
COC(=O)c1cc(O)c(C(=O)OC)s1 | -
Oc1c(C(c2ccccn2)N2CCCC2)ccc2cccnc12 (stereo not drawn) | -
COC(=O)C1=C(C)N=C2SCCC(=O)N2C1c1ccc(C(C)(C)C)cc1 (stereo not drawn) | -
CCSCCOC(=O)C1=C(C)NC2=C(C(=O)CC(c3ccc(OC)cc3)C2)C1c1cccc(O)c1 (stereo not drawn) | -
O=c1c2cnn(-c3ccccc3)c2ncn1/N=C/c1ccc([N+](=O)[O-])cc1 | -
CCOC(=O)C(=CNNS(=O)(=O)c1cc(C(F)(F)F)cc(C(F)(F)F)c1)C(=O)OCC | -
CCOc1cc(C2C(C(=O)OCc3ccc(OC)cc3)=C(C)NC3=C2C(=O)CCC3)cc(Cl)c1O (stereo not drawn) | -
CC(C)(C)c1ccc(Oc2ccc(NC(=O)Nc3ccccc3)cn2)cc1 | -
COc1ccc(OC)c(C2SCCN2S(=O)(=O)c2ccccc2)c1 (stereo not drawn) | -
Cc1cccc(C)c1OCCCc1c(C)n[nH]c1C | -
COc1ccccc1Nc1nc(-c2sc(N)nc2C)cs1 | -
SMILES | Dicer inh
CCCCSC1=C(C#N)C(=O)NC(CC(C)C)S1 (stereo not drawn) | -
CC1=C(C(=O)Nc2cccc(F)c2)C(c2ccsc2)C2=C(CC(C)(C)CC2=O)N1 (stereo not drawn) | 3.7
CC(C)(C)c1cn2nc(C(C)(C)C)sc2n1 | -
COc1ccc(Cc2nc(-c3ccc(C)cc3)no2)cc1 | -
CCC(=O)Nc1sc2c(c1C(=O)Nc1ccccc1Cl)CCC2 | 4.2
O=C(Nc1ccccc1)c1nc(-c2ccccc2)n(-c2ccccc2)n1 | -
Fc1cccc(Cl)c1CNC(=S)Nc1ccc(Cl)cc1 | -
NC(=O)N/N=C/c1ccc2c(c1)OCO2 | -
Brc1ccc(OCc2nc(-c3cccs3)no2)cc1 | -
O=C(O)CCC(=O)Nc1ccc(OC(F)(F)F)cc1Br | -
CC(C)(C)c1cc2ncnc(N3CCN(c4ncnc5cc(C(C)(C)C)sc45)CC3)c2s1 | -
Cc1ccnc(NC(c2cccc(F)c2)c2ccc3cccnc3c2O)c1 (stereo not drawn) | 11
COC(=O)c1nn(-c2ccccc2)c(=O)c2c(NC(C)=O)sc(C)c12 | -
CCc1ccc2[nH]c(C(=O)NCc3cc(Cl)ccc3Cl)cc2c1 | -
CC1(C)OC(=O)C(=NNc2cc(C(F)(F)F)cc(C(F)(F)F)c2)C(=O)O1 | 5.13
CC1CC(N(CCC#N)S(=O)(=O)c2ccc(Br)cc2)CC(C)(C)C1 (stereo not drawn) | -
CCCCCCn1c(C2CC(=O)N(c3ccccc3)C2)nc2ccccc21 (stereo not drawn) | -
CC1=C(C#N)C(c2ccccc2OC(C)C)C2=C(CC(c3ccccc3)CC2=O)N1 (stereo not drawn) | -
CNC(=O)c1cccc2cccc(Sc3ccccc3C(=O)O)c12 | 24.7
CCO/C=C(\C#N)S(=O)(=O)c1ccccc1 | -
COc1ccc(-c2nc(NCCc3c[nH]c4ccc(OC)cc34)sc2C)cc1 | -
O=C1Nc2ccccc2/C1=C/c1c(Sc2ccc(Cl)cc2)nc2sccn12 | 5.7
Cc1ccc(NS(=O)(=O)c2ccc(Cl)cc2)c(N)c1 | -
Cn1c(NCc2ccco2)nc2c1c(=O)n(Cc1ccccc1Cl)c(=O)n2C | -
CCOC(=O)c1sc2sc(-c3ccn[nH]3)c(C)c2c1C | -
SMILES | Dicer inh
COCCCNC(=O)c1nc2ccccc2c(=O)n1NC(=O)c1c(F)cccc1F | -
C=CCOc1cccc(C(Nc2cccc(C)n2)c2ccc3cccnc3c2O)c1 (stereo not drawn) | -
Cc1cc(NS(=O)(=O)c2ccc(Cl)cc2)no1 | -
O=C(NCc1ccccc1)N1CC2C=CC1C2 (stereo not drawn) | 6.2
Cc1ccccc1C(=O)c1ccccc1C(=O)O | -
CCCC(=O)NNc1ncc(C(=O)OCC)c(C(F)(F)F)n1 | -
CCCc1cnc(N2CCN(c3ncnc4scc(-c5ccccc5)c34)CC2)nc1 | -
O=C(O)CCSc1ccc2ccccc2c1 | -
CCOC(=O)N/N=C(\C)C(=O)OCC | -
Cc1ccc2cccc(NS(=O)(=O)c3ccccc3)c2n1 | -
O=C(O)c1ccc(Nc2ncnc3ccc(Br)cc23)cc1 | 4.9
COc1ccc(-c2ncnn2-c2ccc(Cl)cc2)cc1 | -
Cc1nc2ccc(Br)cc2c(=O)o1 | -
CCCC(NC(=O)C(C)N)C(=O)O (stereo not drawn) | -
O=c1c2cc(-c3ccccc3)sc2ncn1/N=C/c1ccccc1Cl | -
C/C(=N\Nc1c(Cl)cc(Cl)cc1Cl)c1cc(F)ccc1O | -
COc1ccc(-c2nc3cc(OC)c(OC)cc3c(=O)o2)cc1 | -
Cc1ccccc1-c1nc2c3c4c(sc3ncn2n1)CCCC4 | -
COC(=O)C1C(=O)C2=C(CC1C)Nc1ccccc1NC2c1ccc2c(c1)OCO2 (stereo not drawn) | -
COc1ccc(N2C(=O)C3ON(c4ccccc4)C(c4ccccc4O)C3(C)C2=O)cc1 (stereo not drawn) | 4
Cn1c(-c2ccc(F)cc2)cnc1NCc1ccccc1Cl | -
Cc1ccc(C2C=C(c3ccc(Cl)cc3)Nc3nc(NS(C)(=O)=O)nn32)cc1 (stereo not drawn) | -
CCOC(=O)c1c(C)csc1NC(=O)CSc1ccc(Cl)cc1 | -
COC(=O)CN1c2ccccc2NC2=C(C(=O)CC(C)(C)C2)C1c1cccs1 (stereo not drawn) | -
CCOc1ccccc1C1C(C(=O)OC(C)C)=C(C)Nc2nnnn21 (stereo not drawn) | 4.5
COC(=O)CSc1nc(N)cc(=O)[nH]1 | -
CC1(C)CC(=O)c2cnn(-c3nc4ccccc4[nH]3)c2C1 | -
